Source: PubChem BioAssay
Sampled rows, rich in hits. Any-hit rate of the full collection: about 10%.
MCF10A rereplic: inducers of DNA re-replication in MCF 10A breast cells; Potency, µM (highest dose often 46.1 µM), inactives show at the highest dose activity, positive = re-replication, usual class: activators; MCF 10A DNA re-replication, Hoechst nuclear intensity, 48 h; 350,000 compounds, 2.9% hits; further: % of control where 0% means no effect; nearly all actives have a fitted effect of over 50% in size
RORgamma inh: blocks mouse ROR gamma transcriptional activity; P51450; Drosophila S2 Gal4-RORgamma UAS-luciferase reporter, 20 h; Potency, µM (titrated, usually from 53.6 µM), for the others: at the highest dose activity change, negative = inhibition, most hits filed as inhibitors; 310,000 compounds, 5.4% hits; AID 2551; further: on the % scale 0 is the no-effect control and ±100 the full control effect; nearly all actives have a fitted effect of over 60% in size
Target sequence (P51450 whole entry, looked up, the tested form may be a part): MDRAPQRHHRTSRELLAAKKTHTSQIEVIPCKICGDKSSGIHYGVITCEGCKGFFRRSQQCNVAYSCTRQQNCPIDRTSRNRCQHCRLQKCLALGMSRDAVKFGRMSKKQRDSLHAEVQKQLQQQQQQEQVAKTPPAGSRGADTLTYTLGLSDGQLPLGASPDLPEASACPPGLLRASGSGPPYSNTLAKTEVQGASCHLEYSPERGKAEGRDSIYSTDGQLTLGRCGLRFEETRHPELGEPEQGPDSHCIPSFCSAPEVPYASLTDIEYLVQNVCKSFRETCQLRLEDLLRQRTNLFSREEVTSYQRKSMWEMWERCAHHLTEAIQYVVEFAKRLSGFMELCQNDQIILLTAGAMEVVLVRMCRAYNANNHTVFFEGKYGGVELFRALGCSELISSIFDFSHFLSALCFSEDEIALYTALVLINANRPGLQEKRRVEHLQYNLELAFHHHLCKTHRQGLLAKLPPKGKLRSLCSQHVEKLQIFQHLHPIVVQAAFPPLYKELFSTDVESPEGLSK
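Compounds are pin-transferred onto Drosophila Schneider cells expressing a copper-inducible Gal4–ROR gamma transactivation domain fusion. After 1 hr, copper sulfate is added to 700 uM final; luciferase is read 20 hr later.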
SW480 rereplic: inducers of DNA re-replication in SW480 colon cancer cells | SW480 DNA re-replication, Hoechst DNA content imaging, 48 h | 340,000 compounds, 1.8% hits | Potency, µM (highest dose often 46.1 µM), for inactives: at the highest dose re-replication activation, hits mostly activators; further: % of control where 0% means no effect; nearly all actives have a fitted effect of over 55% in size
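250 cells/well; 23 nL cpd via pin tool; 48 hr, 37 C, 5% CO2; Hoechst 40 min; imager read of total nuclear intensity, ex 405/em 500-530 nm.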
KB-V1 MDR tox: kills drug-selected multidrug resistant KB-V1 cells. 400,000 compounds, 3.4% hits. AID 1347076. Potency, µM (highest dose often 46.1 µM), hits mostly cytotoxic. KB-V1 MDR cells viability, CellTiter-Glo, 72 h; further: on the % scale 0 is the no-effect control and ±100 the full control effect; nearly all actives have a fitted effect of over 60% in size
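Cytotoxicity toward P-gp-expressing KB-V1 cells was determined as loss of CellTiter-Glo luminescence after 72 h at 37 degrees C. Compounds were tested in quantitative HTS format across a concentration range, with curves fitted to normalized data.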
KB-3-1 cytotox: KB-3-1 parental cell cytotoxicity; KB-3-1 viability, CellTiter-Glo ATP luminescence, 72 h; Potency, µM (doses to about 46.1 µM), most hits filed as cytotoxic; 400,000 compounds, 1.4% hits; AID 1347075; further: on the % scale 0 is the no-effect control and ±100 the full control effect; nearly all actives have a fitted effect of over 60% in size
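Cytotoxicity measured as CellTiter-Glo luminescence after 72 h at 37 C. Compound titrations were pinned onto drug-naive KB-3-1 parental adenocarcinoma cells grown in DMEM with 10% FBS, and normalized data fitted to concentration-response curves.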
Gal4-VP16 FLuc: counter-screen for ROR gamma inhibitors: Gal4-VP16 reporter; Drosophila S2 Gal4-VP16 UAS-luciferase, luminescence, 20 h; Potency, µM (series often up to 53.6 µM), for the others: at the highest dose activity, negative = inhibition, actives largely listed as inhibitors; 310,000 compounds, 3.5% hits; AID 2546;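 further: Gal4-VP16 expression switched on by copper sulfate through the metallothionein promoter; on the % scale 0 is the no-effect control and ±100 the full control effect; nearly all actives have a fitted effect of over 50% in size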
The depositor's hits bear a star; i = inactive; ? = inconclusive; nt = not tested or not shown; [ ] = dose if it differs, or a comment. The call rests on the fitted dose curve; in most records, active means well fitted curve in the direction sought with a large enough effect; inconclusive means small, poorly fitted or top-dose-only effect, or another doubt; inactive means no such curve, though single readings can be large; an effect the other way counts as inactive or inconclusive. Potency means the concentration at half of the fitted maximal effect.

SMILES	MCF10A rereplic	RORgamma inh	SW480 rereplic	KB-V1 MDR tox	KB-3-1 cytotox	Gal4-VP16 FLuc
CCOC(=O)c1ccc(NC(=O)CCc2nc(-c3ccc(Cl)cc3)no2)cc1	?	27.6%	?	i	?	-4.8%
COc1cccc(NCc2cccn2-c2nnc(N3CCC(C)CC3)s2)c1	nt	nt	nt	?	i	nt
COc1ccccc1-c1nnc(NC(=O)c2ccc3c(c2)OCO3)s1	?	-21.9%	5.8µM*	6.51µM*	5.8µM*	2.5%
O=C(NC(=S)NCC1CCCO1)C(c1ccccc1)c1ccccc1 (configuration not stated)	-1.5%	7.08µM*	?	i	i	6.31µM*
CNC(=S)NNC(=O)c1cc(-c2cccnc2)nc2ccccc12	-1.2%	7.08µM*	0.9%	?	i	15.8µM*
COc1ccc(N2CCN(C(=O)c3cc(-c4ccc(C)c(F)c4)on3)CC2)cc1	nt	nt	nt	i	i	nt
COC(=O)[C@]12CCCCC=C1N(CCC1=CCCCC1)C(=O)[C@H](CC(=O)N1CCCCC1)C2	nt	nt	nt	i	i	nt
CCOC(=O)C(=C1Nc2ccccc2N1)n1c(-c2cccnc2)nc2ccccc21	nt	nt	nt	20.6µM*	?	nt
CNC(=S)N1N=C(c2ccc(C)cc2)CC1c1ccc(Br)cc1 (configuration not stated)	8.5%	-94.5%	12.5%	14.6µM*	i	7.3%
O=C(N/N=C/c1cccnc1)c1ccc2c(c1)OCCO2	-1.4%	?	-4.3%	i	i	14.1µM*
Cc1ccccc1CN1CCCN(CC(=O)Nc2ccc3c(c2)OCCO3)S1(=O)=O	nt	nt	nt	i	i	nt
COC(=O)N[C@@H](c1cccc(F)c1)C(C(C)=O)C(=O)OC (some centres not stated)	nt	7.8%	nt	nt	nt	-0.6%
O=C(COC(=O)c1c2c(nc3ccccc13)CCN(Cc1ccccc1)C2)Nc1c(F)cccc1F	?	?	-1.2%	18.4µM*	i	-17.6%
COc1cccc2c1OC(=O)CC2c1ccc(C)cc1 (configuration not stated)	nt	40.4%[96.6 µM]	nt	nt	nt	2.6%[96.6 µM]
COc1ccc(Nc2nc3c(S(=O)(=O)c4ccccc4)nnn3c3ccsc23)cc1OC	nt	nt	nt	i	i	nt
COc1ccc(-c2cc(C(=O)N3CCN(c4ccccc4)CC3)c3ccccc3n2)cc1OC	13µM*	11.5%	17.7%	?	i	15.0%
O=C(Nc1sc2c(c1C(=O)O)CCCC2)c1ccc(F)cc1	-12.3%	?	7.4%	i	?	-13.9%
CC(C)(C)C(=O)Nc1ccc(/C=C/C(=O)c2ccco2)cc1	?	10µM*	23.7%	i	i	-9.8%
Clc1ccc(Nc2nnc(Cc3ccncc3)c3ccccc23)cc1	-0.1%	nt	8.2%	nt	nt	nt
COc1cccc(Cn2c(=O)c(C)nc3cnc(N4CCOCC4)nc32)c1	nt	-15.5%	nt	nt	nt	-7.8%
O=C(CSc1nc2cc3ccccc3cc2[nH]1)Nc1cccc(C(F)(F)F)c1	nt	nt	nt	i	i	nt
Cc1cc(C(=O)CN2CCC(C)CC2)c(C)n1-c1ccccc1F	?	5.62µM*	-2.3%	i	i	4.47µM*
COc1ccccc1/C=C/C1(C(=O)NC2CCCC2)CC(=O)N1c1ccccc1 (configuration not stated)	9.2µM*	17.3%	7.31µM*	3.66µM*	3.66µM*	-9.7%
CC(=O)n1c2ccccc2c2ccccc21	?	25.5%	-10.4%	i	i	-0.8%
COc1ccc(NC(=O)c2ccco2)cc1NC(=O)c1ccco1	2.3%	28.7%	1.9%	i	i	10.6%
O=C(NCc1ccc2c(c1)OCO2)c1ccc(CSCc2ccc(Cl)cc2)o1	?	39.5%	-4.7%	20.6µM*	i	5.2%
CSc1cccc(NC(=O)CN2CCN(Cc3ccccc3C)S2(=O)=O)c1	nt	nt	nt	i	i	nt
Cc1ccccc1OCC(=O)Nc1ccccc1N1CCCCC1	?	?	?	14.6µM*	?	-19.3%
